What all share (assay type): functional
Assay [1] has as its system Plasmodium falciparum. The assay is described as follows: GSK_TCMDC: Inhibition of Plasmodium falciparum 3D7 in whole red blood cells, using parasite LDH activity as an index of growth. Test compounds present at 2uM.
The test system of assay [2] is Plasmodium falciparum. The assay is described as follows: GSK_TCMDC: Inhibition of Plasmodium falciparum Dd2 in whole red blood cells, using parasite LDH activity as an index of growth. Test compounds present at 2uM.
Another assay deals with HepG2. Nature of the assay: GSK_TCMDC: Percent inhibition of human HepG2 cell line. Test compounds present at 10uM.

This is an account of results in ChEMBL document CHEMBL1157539, “Thousands of chemical starting points for antimalarial lead identification” (Nature, 2010).

In general, Inhibition refers to the change of the read-out against control, counted positive when it falls. Low values mean a response near the control, high ones a response far below the control.

Consider `CCC(C)NC(=O)CN1CN(c2ccccc2)C2(CCN(C(=O)c3ccc4ccccc4c3)CC2)C1=O` (stereo not drawn), for which the values for the Inhibition in the assay on Plasmodium falciparum [1], in the assay on Plasmodium falciparum [2] and in the assay on HepG2 were 95%, 78% and 0%, respectively.
For `CC[C@H](C)CNCc1ccc(OCc2cccc(COc3ccc(CNC[C@@H](C)CC)cc3I)c2)c(I)c1.Cl` the same measures were 99%, 60% and 99%.
For `O=C(Nc1ccc(-c2cccc(-c3nc4cc(C(F)(F)F)ccc4[nH]3)c2)cc1)c1ccncc1` the same measures were 100%, 23% and 63%.
As for `C=CCn1c(=N)n(CC(O)c2ccc(Cl)c(Cl)c2)c2ccccc21.Cl` (stereo not drawn), the values for the Inhibition with Plasmodium falciparum [1], in the assay on Plasmodium falciparum [2] and with HepG2 were 91%, 80% and 15%, respectively.
For `O=C(O)C(F)(F)F.Oc1ccc(CN2Cc3ccccc3OC3(CCN(Cc4c[nH]c5cnccc45)CC3)C2)cc1` the same measures were 100%, 3% and 17%.
For `COc1ccc(-c2cccc(NC(=O)c3ccc(Cl)cc3)c2)cc1CNC(C)C.O=C(O)C(F)(F)F` the same measures were 100%, 44% and 53%.
For `NCc1ccc(CNCc2cccc(-c3ccc(-c4nc5cc(C(F)(F)F)ccc5[nH]4)cc3)c2)cc1.O=C(O)C(F)(F)F` the same measures were 98%, 90% and 13%.
Consider `O=C(O)C(F)(F)F.c1ccc(CNCc2cccc(-c3cccc(-c4nc5ccccc5[nH]4)c3)c2)cc1`, for which the Inhibition in the assay with Plasmodium falciparum [1] came to 100%; with Plasmodium falciparum [2], 38%; in the assay on HepG2 it was 12%.
For `COc1cc(NC(=O)/C=C/c2ccccc2OC(F)(F)F)cc(OCCN2CCC(O)(c3ccccc3)CC2)c1.O=C(O)C(=O)O` the same measures were 100%, 50% and 61%.
For `Br.CCCc1cc(C(C)=O)ccc1OCCCON1C(=N)N=C(N)NC1(C)C` the same measures were 96%, 96% and 61%.
For `Br.Cc1cccc2c(CON3C(N)=NC(N)=NC3(C)C)cccc12` the same measures were 94%, 94% and 64%.
In the case of `O=c1c2ccccc2[nH]c2cc(Cl)ccc12`, the Inhibition in the assay on Plasmodium falciparum [1] is reported as 95%; in the assay on Plasmodium falciparum [2], 86%; in the assay with HepG2, 24%.
As for `CCOc1ccc(C=CC(=O)Nc2ccc3nc(N4CCOCC4)cc(C)c3c2)cc1OC`, the Inhibition turned out to be 92% with Plasmodium falciparum [1], 23% with Plasmodium falciparum [2] and 14% in the assay on HepG2.
For `CC(C)CC(NC(=O)c1cc2ccccc2s1)C(=O)N1CCCCCC1c1ccc(C(C)(C)C)cc1` (stereo not drawn) the same measures were 91%, 39% and 23%.
For `FC(F)(F)Oc1ccc(-c2cnc3ccc(NCc4ccncc4)nn23)cc1` the same measures were 97%, 54% and 19%.
For `CCN1CCN(c2ccc(Nc3c4ccccc4nc4ccccc34)cc2)CC1` the same measures were 99%, 100% and 24%.
In the case of `CN1CCN(CC(=O)Nc2cccc(-c3ccc(-c4nc5cc(F)ccc5[nH]4)s3)c2)CC1`, the Inhibition was 100% in the assay with Plasmodium falciparum [1], 94% in the assay with Plasmodium falciparum [2] and 71% with HepG2.
For `CC(C)COc1ccc(Cl)cc1Cc1ccc(-c2nc3ccc(F)cc3[nH]2)o1` the same measures were 97%, 49% and 35%.
For `Cc1cc(N2CCN(C)CC2)nc2ccc(NC(=O)Cc3cccc(C(F)(F)F)c3)cc12` the same measures were 99%, 51% and 26%.
For `CCCN1CCN(CC(O)CNC(=O)Nc2ccc(Br)cc2)CC1.O=C(O)C(F)(F)F` (stereo not drawn) the same measures were 100%, 100% and 10%.
Consider `COc1ccc(Cc2cnc3nc(N)nc(N)c3c2C)cc1.Cl`, for which the Inhibition in the assay on Plasmodium falciparum [1] stood at 90%; in the assay with Plasmodium falciparum [2] it was 96%; in the assay on HepG2, 65%.
On to `Br.CC(CON1C(N)=NC(N)=NC1(C)C)Cc1ccc(Cl)cc1Cl` (stereo not drawn), for which the Inhibition in the assay with Plasmodium falciparum [1] is on record as 92%; in the assay on Plasmodium falciparum [2], 97%; with HepG2, 61%.
For `CCC1(C)N=C(N)N=C(N)N1c1ccccc1.Cl` (stereo not drawn) the same measures were 98%, 0% and 6%.
For `Cl.NC1=NC2(CCCC2)N(c2ccc(Cl)cc2)C(N)=N1` the same measures were 97%, 0% and 0%.
As for `CCC(Nc1noc(-c2c(-c3ccccc3)noc2C)n1)c1ccccc1` (stereo not drawn), the Inhibition with Plasmodium falciparum [1] is on record as 99%; with Plasmodium falciparum [2] it was 85%; with HepG2, 4%.
`Cl.O=C(Nc1ccncc1)Nc1ccc2c(c1)CCN(C1CCC1)CC2`: the Inhibition with Plasmodium falciparum [1] amounted to 87%; in the assay with Plasmodium falciparum [2] it was 4%; in the assay with HepG2, 0%.
For `CCCCCn1c(Sc2ccc(C#N)c([N+](=O)[O-])c2)nnc1-c1ccccc1` the same measures were 93%, 15% and 22%.
For `COc1ccc(-c2cnc3[nH]cc(-c4ccc(CCC(=O)O)cc4)c3c2)cn1.O=C(O)C(F)(F)F` the same measures were 98%, 95% and 25%.
On to `CCCC(=O)Nc1ccc(OCCCCN(CC(C)(C)C)c2ccc(C#N)c(C(F)(F)F)c2)cc1`, for which the Inhibition in the assay with Plasmodium falciparum [1] stood at 83%; with Plasmodium falciparum [2] it was 69%; with HepG2, 9%.
For `CC(C)(C)c1ccc(NC(=O)c2ccc(CN3CCCN(Cc4cccc(F)c4)CC3)cc2)cc1.O=C(O)C(F)(F)F` the same measures were 90%, 8% and 51%.
On to `CCCNCc1ccc(-c2ccc(CN(CCOC)C(=O)CCc3ccc(OC)cc3)cc2)nc1.O=C(O)C(F)(F)F`, for which the values for the Inhibition in the assay with Plasmodium falciparum [1], in the assay with Plasmodium falciparum [2] and in the assay with HepG2 were 98%, 29% and 11%, respectively.
For `Oc1cccc(-c2nc(-c3ccccc3)c(-c3ccc4oc5ccc(-c6[nH]c(-c7cccc(O)c7)nc6-c6ccccc6)cc5c4c3)[nH]2)c1` the same measures were 91%, 35% and 30%.
As for `C#CCNCc1ccc(-c2cccc(-c3nc4cccc(C)c4[nH]3)c2)cc1.O=C(O)C(F)(F)F`, the values for the Inhibition with Plasmodium falciparum [1], in the assay with Plasmodium falciparum [2] and with HepG2 were 100%, 32% and 0%, respectively.
For `COc1ccc2nc(C)cc(Nc3ccc(Cl)cc3)c2c1` the same measures were 89%, 3% and 10%.
Regarding `CN(C)CCNCc1cccc(-c2cccc(-c3nc4ccccc4[nH]3)c2)c1.O=C(O)C(F)(F)F`, the Inhibition came to 100% in the assay on Plasmodium falciparum [1], 63% in the assay with Plasmodium falciparum [2] and 7% in the assay on HepG2.
For `O=C(NCc1ccc(F)cc1)Nc1ccc(-c2ccc(-c3nc4ccccc4[nH]3)cc2)cc1` the same measures were 100%, 98% and 43%.
For `Cc1c(Br)cc2nc(-c3ccc(C(=O)NC4CCN(Cc5ccccc5)CC4)cc3)[nH]c2c1C` the same measures were 100%, 98% and 4%.
For `CCN1CCN(CC(O)CNC(=O)Nc2ccc(Cl)cc2)CC1.O=C(O)C(F)(F)F` (stereo not drawn) the same measures were 100%, 99% and 29%.
Take `O=C1CCCC1Sc1nc2ccccc2c(=O)n1-c1ccc(Cl)c(Cl)c1` (stereo not drawn): the Inhibition stood at 97% in the assay on Plasmodium falciparum [1], 42% in the assay with Plasmodium falciparum [2] and 10% with HepG2.
Regarding `Nc1nc(N)c2c3c(cnc2n1)CCCC3`, the values for the Inhibition in the assay with Plasmodium falciparum [1], in the assay on Plasmodium falciparum [2] and in the assay on HepG2 were 95%, 0% and 61%, respectively.
For the compound `CC(C)Sc1nc2c(c(=O)n1Cc1ccco1)C1(CCCCC1)Cc1ccccc1-2`, the Inhibition is 100% in the assay on Plasmodium falciparum [1], 99% in the assay on Plasmodium falciparum [2] and 10% with HepG2.
For `NC1=NC(c2ccccc2)(c2ccccc2)C(=O)N1CCCCc1ccccn1`, the Inhibition with Plasmodium falciparum [1] is listed as 94%; in the assay with Plasmodium falciparum [2], 56%; with HepG2, 10%.
For `CCCOc1ccc2ccccc2c1CNCCCCCCNCc1c(OCCC)ccc2ccccc12.CS(=O)(=O)O` the same measures were 94%, 90% and 100%.
For `CN(CC(=O)Nc1cc(C(F)(F)F)ccc1-n1cncn1)Cc1ccc2ccccc2c1` the same measures were 98%, 99% and 18%.
As to `CN1CCC(N(Cc2ccc(-c3ccc(C(F)(F)F)cc3)nc2)C(=O)Cn2c(CCc3cccc(F)c3F)cc(=O)c3ccccc32)CC1.O=C(O)C(O)C(O)C(=O)O`, the results for the Inhibition in the assay with Plasmodium falciparum [1], in the assay on Plasmodium falciparum [2] and in the assay on HepG2 were 91%, 85% and 60%, respectively.
For `COc1ccc(C2C(C(=O)OC3CCCCC3)=C(C)NC3=C2C(=O)CCC3)cc1Br` (stereo not drawn) the same measures were 95%, 94% and 7%.
